Measurements: PubChem BioAssay (Tox21)
Active and inactive are the calls of the source. Where a call stands in place of a potency, no number is given. The call rests on the fitted dose curve; in most records, active means well fitted curve in the direction sought with a large enough effect in the repeat runs; inconclusive means weak or mixed curves; inactive means flat fitted curve, though single readings scatter.

assay: qHTS assay to test for compound auto fluorescence at 460 nm (blue) in HepG2 cell free culture (AID 720685); details: Cell-free culture medium, blue autofluorescence 405/460 nm; series mostly up to 91.3 µM
Procedure, shortened: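 Cell-free plates of MEM plus 10% FBS received 23 nL compound or DMSO vehicle; blue-channel (405/460 nm) intensity scored against triamterene as reference fluorophore.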
Potency means the concentration at half of the fitted maximal effect; tags describe the fitted curve by direction and shape or compound fluorescence and quenching.

Row | SMILES | Potency | fluorescence, % of fluorescent control
1 | C/C=C/C=C/CCCCCCCO | inactive | 
2 | Cc1cc(OI)c(C(C)C)cc1-c1cc(C(C)C)c(OI)cc1C | inactive | 
3 | CCCCN(CCCC)CCCOC(=O)c1ccc(N)cc1 |  | 0.138% [at 18.6 µM] (inactive)
4 | CCCCC1C(=O)N(c2ccccc2)N(c2ccc(O)cc2)C1=O (stereo not drawn) |  | -0.111% [at 18.6 µM] (inactive)
5 | CC(C)(C)CC(C)(C)c1ccc(OCCO)cc1 | inactive | 
6 | CC(C)(C)C(=O)O | inactive | 
7 | CCCCC/C(=C\c1ccccc1)CO | inactive | 
8 | C[N+]1(C)CCC(=C(c2ccccc2)c2ccccc2)CC1 |  | -0.143% [at 18.6 µM] (inactive)
9 | CO[C@H]1C=CO[C@@]2(C)Oc3c(C)c(O)c4c(O)c(c5c(c4c3C2=O)=NC2(CCN(CC(C)C)CC2)N=5)NC(=O)/C(C)=C\C=C/[C@H](C)[C@H](O)[C@@H](C)[C@@H](O)[C@@H](C)[C@H](OC(C)=O)[C@@H]1C | inactive | 
10 | CCC(C)=O | inactive | 
11 | C[N+](C)(C)CCOC(N)=O | inactive | 
12 | CN1CCN(CCCN2c3ccccc3Sc3ccc(S(=O)(=O)N(C)C)cc32)CC1 |  | 0.208% [at 18.6 µM] (inactive)
13 | CCCCCC=CCC=CCCCCCCCC(=O)OCC | inactive | 
14 | Cc1cc(O)c(C(C)C)cc1Cl | inactive | 
15 | CCC(Cc1ccccc1)(C(=O)c1ccc(N2CCOCC2)cc1)N(C)C (stereo not drawn) | inactive | 
16 | CCOC(=O)[C@@H](C)Oc1ccc(Oc2nc3ccc(Cl)cc3o2)cc1 | inactive | 
17 | CC(=O)[C@H]1CC[C@H]2[C@@H]3C[C@H](C)C4=CC(=O)CC[C@]4(C)[C@H]3[C@@H](O)C[C@]12C |  | 0.0471% [at 18.6 µM] (inactive)
18 | CNCCCC1c2ccccc2C=Cc2ccccc21 |  | -0.0014% [at 18.6 µM] (inactive)
19 | CCc1c2c(nc3ccc(OC(=O)N4CCC(N5CCCCC5)CC4)cc13)-c1cc3c(c(=O)n1C2)COC(=O)[C@]3(O)CC | 12.6 µM [fluorescent] (active) | 

Row | SMILES | Potency | fluorescence, % of fluorescent control
20 | CC(=O)CC(c1ccc([N+](=O)[O-])cc1)c1c(O)c2ccccc2oc1=O (stereo not drawn) |  | -0.0473% [at 18.6 µM] (inactive)
21 | CC(C)(CCl)c1ccccc1 | inactive | 
22 | CCC(C(=O)OCCN(CC)CC)c1ccccc1 (stereo not drawn) | inactive | 
23 | CCOC(=O)c1ccccc1C | inactive | 
24 | CC1CC(=O)NN=C1c1ccc(NCC(C)(C)NCC(O)COc2cc(Cl)ccc2C#N)cc1 (stereo not drawn) | inactive | 
25 | CC[C@@H]([C@H](C)O)n1ncn(-c2ccc(N3CCN(c4ccc(OC[C@@H]5CO[C@@](Cn6cncn6)(c6ccc(F)cc6F)C5)cc4)CC3)cc2)c1=O | inactive | 
26 | CCn1nc(C)c2c1C(=O)NCC(c1ccc(O)cc1)=N2 | inactive | 
27 | CCn1cc(C(=O)O)c(=O)c2cc(F)c(N3CCNCC3)nc21 |  | -0.0969% [at 18.6 µM] (inactive)
28 | CNC(=S)NC | inactive | 
29 | CCCCOC(=O)CCS | inactive | 
30 | Fc1c(F)c(F)c(Br)c(F)c1F | inactive | 
31 | N#C/C(=C1\SCC(c2ccccc2Cl)S1)n1ccnc1 (stereo not drawn) | inactive | 
32 | CCC(C)(C)C1CCC(O)CC1 (stereo not drawn) | inactive | 
33 | O=S(=O)(c1ccccc1)c1ccc(Cl)cc1 | inactive | 
34 | CC(C)OCC1CO1 (stereo not drawn) | inactive | 
35 | c1cnc2c(n1)CCCC2 | inactive | 
36 | COC(=O)Nc1nc2ccc(C(=O)c3cccs3)cc2[nH]1 | inactive | 
37 | CCCCCCCCCCCC[N+](C)(C)CC(=O)[O-] | inactive | 
38 | O=C(Nc1ccc([N+](=O)[O-])cc1)Nc1ccc([N+](=O)[O-])cc1 | inactive | 
